Screening results: PubChem, National Center for Advancing Translational Sciences (NCATS)
This is a sample that favours compounds with a hit; in the whole collection about 2.4% have one here.
D2 PAM-1 = positive allosteric modulators of human D2 dopamine receptor; P14416; AID 485347; hit rate 0.34% among 340,000; HEK293 T-REx D2, calcium flux, EC20 dopamine potentiation; potentiation, % at 10 µM;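 active = potentiation over 3 SD above the plate norm, cut at about 30% in these data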
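Calcium flux readout, no-wash dye, 1 read/s. Inducible HEK293 Trex D2 line, overnight 30 C. Compound alone 180 s (agonist flags), then EC20 dopamine, another 180 s to score potentiation.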
D2 antag = D2 dopamine receptor (human) antagonism | P14416 | HEK293 TREx D2 cells, calcium flux, dopamine EC80 | inhibition, % at 10 µM | hit rate 2% among 340,000 | AID 485344; in the data active = inhibition above about 30%; inactive = below that, where a call was filed
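Tetracycline-induced HEK293 T-REx cells expressing D2 force-coupled to calcium signalling were dye-loaded, exposed to compound for 180 s, then challenged with an EC80 of dopamine; calcium flux was followed kinetically for a further 180 s.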
D2 PAM-2 = human D2 receptor positive allosteric modulation | P14416 | DiscoveRx D2 beta-arrestin cells, luminescence, 90 min; 100% = 57 uM dopamine signal | hit rate 0.23% among 360,000 | potentiation, % (concentration not given with the values); in the data active = potentiation above about 50%; inconclusive = mostly about 30% to 49%
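PathHunter beta-arrestin assay in DiscoveRx D2 cells. Compounds were added with an EC20 of dopamine (50 nM final) for 90 min at 37 deg C. Luminescence was read 1 h after detection reagent, with 57 uM dopamine as the EC100 control.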
D2 ag-1 = activates the human D2 dopamine receptor; P14416; DiscoveRx PathHunter D2 beta-arrestin, luminescence, 90 min; 100% = 57 uM dopamine signal; activation, % (concentration not given with the values); hit rate 0.084% among 360,000; AID 624465; in the data active = activation above about 40%; inconclusive = between about 15% and that limit
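DiscoveRx PathHunter D2 beta-arrestin cells (2,100/well) attached overnight, then compound-stimulated 90 min at 37 C in HBSS/10 mM HEPES/0.1% Tween-20 buffer; beta-galactosidase complementation read by luminescence after 1 h at ambient temperature. Dopamine 57 uM final (EC100) as control.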
D2 ag-2 = agonists of human D2 dopamine receptor | AID 485358 | hit rate 0.53% among 340,000 | P14416 | activation, % at 2 µM | HEK293 T-REx D2 cells, calcium flux agonist mode;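 active = activation over 3 SD above normal in the single-dose calcium agonist read, cut at about 30% in these data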
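Calcium-flux readout, 1 cycle/sec over 180 s following compound pin transfer, in inducible HEK293 Trex D2 cells (force-coupled); dopamine controls included. Positive calcium responses during this window marked compounds as potential agonists.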
D3 ag = activates human D3 dopamine receptor beta-arrestin recruitment; hit rate 4% among 2,300; Potency, µM (top dose mostly 76.9 µM), usual class: activators; AID 720506; DiscoveRx D3 beta-arrestin cells, luminescence, 90 min; shares compounds with D2 ag-2; note: nearly all actives have a fitted effect of over 70% in size
Target sequence (P35462 whole entry, looked up): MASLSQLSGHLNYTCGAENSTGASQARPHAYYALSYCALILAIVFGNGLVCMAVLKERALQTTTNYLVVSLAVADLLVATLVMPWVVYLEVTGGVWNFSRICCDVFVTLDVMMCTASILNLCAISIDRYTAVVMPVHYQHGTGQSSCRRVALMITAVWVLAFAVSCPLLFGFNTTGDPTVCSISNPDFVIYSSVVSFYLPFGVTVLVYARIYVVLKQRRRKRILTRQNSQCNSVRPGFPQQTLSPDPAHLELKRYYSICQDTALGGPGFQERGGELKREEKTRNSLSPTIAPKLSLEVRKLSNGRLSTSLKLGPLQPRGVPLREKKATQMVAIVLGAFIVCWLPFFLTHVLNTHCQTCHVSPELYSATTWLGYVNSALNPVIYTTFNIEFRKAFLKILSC
D2 ag-3 = D2 receptor agonism, beta-arrestin counterscreen; shares compounds with D2 ag-2; AID 720507; hit rate 5.9% among 2,300; DiscoveRx PathHunter D2 beta-arrestin, luminescence, 90 min; response scale: percent relative to full dopamine signal; Potency, µM (titrated, usually from 76.9 µM), most hits filed as activators; note: nearly all actives have a fitted effect of over 70% in size
A number is an active result. Unless noted, calls come from the whole dose curve; as a rule, active = well fitted activation curve with a large enough effect; inconclusive = small, poorly fitted or top-dose-only effect; inactive = flat fitted curve, though single readings scatter.

`O=C(NCCN1CCN(c2ccccc2)CC1)Nc1ccccc1Br` gave D2 PAM-1 inactive, D2 antag 76, D2 PAM-2 inactive, D2 ag-1 inactive, D2 ag-2 59, D3 ag inactive and D2 ag-3 inactive.
`CN(C)CC(C)(C)CNC(=O)C1CCN(CCCc2ccccc2)CC1` gave D2 PAM-1 inactive, D2 antag 31, D2 PAM-2 inactive, D2 ag-1 inconclusive, D2 ag-2 48, D3 ag inactive and D2 ag-3 inactive.
Screening CN1CCc2c(sc(NC(=O)c3ccc([N+](=O)[O-])o3)c2C(N)=O)C1 returned D2 PAM-1 inactive, D2 antag inactive, D2 PAM-2 inactive, D2 ag-1 inactive, D2 ag-2 75, D3 ag inactive and D2 ag-3 inactive.
`CCOC(=O)c1c(NC(=O)c2cc(-c3ccc(OC)cc3)on2)sc(C)c1C` gave D2 ag-2 inactive.
O=C(C(=O)c1cccnc1)c1cccnc1 was read as D2 PAM-1 inactive, D2 PAM-2 inactive and D2 ag-1 inactive.
`COc1ccccc1NC(=O)CN1CCN(c2ccccn2)CC1` gave D2 PAM-1 inactive, D2 antag 50, D2 PAM-2 inactive, D2 ag-1 inconclusive, D2 ag-2 inactive, D3 ag inactive and D2 ag-3 inconclusive.
`CCOC(=O)c1c(C)n(C)c2ccc(OCC(O)CNCCc3ccccc3)cc12` (centres undefined) gave D2 PAM-1 inactive, D2 antag 31, D2 PAM-2 inactive, D2 ag-1 inactive, D2 ag-2 inactive, D3 ag inactive and D2 ag-3 inactive.
`COCc1c(C(=O)N2CCN(Cc3ccc(C#N)cc3)CC2)oc2ccccc12` gave D2 PAM-1 inactive, D2 antag inactive, D2 PAM-2 inactive, D2 ag-1 inactive and D2 ag-2 inactive.
Screening C=CCC1NCCc2c(Br)cccc21 (centres undefined) returned D2 PAM-1 inactive, D2 antag inactive, D2 PAM-2 inactive, D2 ag-1 inactive, D2 ag-2 47, D3 ag inactive and D2 ag-3 inactive.
For COc1ccc(OC)c(NC(=O)C2CCN(S(=O)(=O)c3ccc4c(c3)CCCC(=O)N4)CC2)c1 the results were D2 PAM-1 inactive and D2 ag-2 inactive.
Screening CCNS(=O)(=O)c1ccc2c3c(cccc13)C(=O)N2 returned D2 PAM-1 inactive, D2 antag inactive, D2 PAM-2 inactive, D2 ag-1 inactive, D2 ag-2 48.2, D3 ag inactive and D2 ag-3 inactive.
Screening COc1ccc(N2CCN(CC(O)COc3ccc(C(C)(C)C)cc3)CC2)cc1 (centres undefined) returned D2 PAM-1 inactive and D2 ag-2 inactive.
`Cc1cc(C)cc(NC(=O)CCS(=O)(=O)c2cccc3nsnc23)c1` gave D2 PAM-1 inactive and D2 ag-2 inactive.
Cc1nn(CCCC(=O)NCc2ccccc2)c(=O)c2cc3sccc3n12 was read as D2 PAM-1 inactive and D2 ag-2 inactive.
`CCSc1nc(CC)c2c(c1C#N)CCCC2` gave D2 PAM-1 inactive, D2 antag inactive, D2 PAM-2 inactive, D2 ag-1 inactive, D2 ag-2 56, D3 ag inactive and D2 ag-3 inactive.
CC1CC(C)CN(CCOc2cccc(Cl)c2Cl)C1 (centres undefined) was read as D2 PAM-1 inactive, D2 antag 86.4, D2 PAM-2 inactive, D2 ag-1 41.4, D2 ag-2 87.9, D3 ag inconclusive and D2 ag-3 inconclusive.
For CN(C)c1ccc(C#Cc2ccc3cc(CCO)oc(=O)c3c2)cc1 the results were D2 PAM-1 inactive, D2 antag inactive, D2 PAM-2 inactive, D2 ag-1 inactive, D2 ag-2 inactive, D3 ag inactive and D2 ag-3 inactive.
Screening COc1ccc2cc3cc(C(=O)NCCN4CCc5ccccc5C4)sc3nc2c1 returned D2 PAM-1 inactive, D2 antag inactive, D2 PAM-2 inactive, D2 ag-1 inactive, D2 ag-2 72, D3 ag inactive and D2 ag-3 inconclusive.
For Oc1cc2c(c(Cl)c1O)CCNCC2c1ccccc1 (centres undefined) the results were D2 PAM-2 inactive and D2 ag-1 inactive.
COc1cc(NC(=O)C2CCCN(c3ncnc4c3nc3n4CCCCC3)C2)cc(OC)c1OC (centres undefined) was read as D2 PAM-1 inactive, D2 antag inactive, D2 PAM-2 inactive, D2 ag-1 inactive, D2 ag-2 39, D3 ag inactive and D2 ag-3 inactive.
For Cc1cc(NC(=O)C(=O)NCCN2CCN(C(=O)c3cccs3)CC2)ccc1Br the results were D2 PAM-1 inactive, D2 antag inactive, D2 PAM-2 inactive, D2 ag-1 inactive, D2 ag-2 inactive, D3 ag inactive and D2 ag-3 inactive.
Screening COc1ccc2[nH]c3c(=O)n(/N=C/[C@H]4C(C)C=C(C)CC4C)c(=O)[nH]c3c2c1 (some centres undefined) returned D2 PAM-1 inactive, D2 antag 36, D2 PAM-2 inactive, D2 ag-1 inactive, D2 ag-2 41, D3 ag inactive and D2 ag-3 inactive.
For Cc1cccc(C(=O)NNC(=S)NC(=O)c2cccs2)c1 the results were D2 PAM-1 inactive, D2 antag inactive, D2 PAM-2 inactive, D2 ag-1 inactive, D2 ag-2 inactive, D3 ag inactive and D2 ag-3 inactive.
`O=C(COc1ccccc1Cl)NNC(=O)Cn1[nH]c(=O)c2ccccc2c1=O` gave D2 PAM-1 inactive, D2 antag inactive, D2 PAM-2 inactive, D2 ag-1 inactive, D2 ag-2 inactive, D3 ag inactive and D2 ag-3 inactive.
Screening Cc1cc(Cn2nc(-c3ccccc3C)cc2C(=O)O)on1 returned D2 PAM-1 inactive, D2 antag inactive, D2 PAM-2 inactive, D2 ag-1 inactive, D2 ag-2 inactive, D3 ag inactive and D2 ag-3 inactive.
`CN(CC(=O)Nc1ccc(F)cc1)C(=O)Cn1c(=O)oc2ccccc21` gave D2 PAM-1 inactive, D2 antag inactive, D2 PAM-2 inactive, D2 ag-1 inactive, D2 ag-2 inactive, D3 ag inactive and D2 ag-3 inactive.
For CCCCN(CC)CCNC(=O)c1cc2c(=O)oc3ccc(C)cc3c2s1 the results were D2 PAM-1 inactive and D2 ag-2 inactive.
For O=C(CN(Cc1ccc(F)cc1)C(=O)CNS(=O)(=O)c1ccc(F)cc1)NCC1CCCO1 (centres undefined) the results were D2 PAM-1 inactive, D2 antag inactive, D2 PAM-2 inactive, D2 ag-1 inactive, D2 ag-2 inactive, D3 ag inactive and D2 ag-3 inactive.
Screening O=c1oc2ccccc2c(Nc2ccc(O)cc2)c1[N+](=O)[O-] returned D2 PAM-1 inactive, D2 antag inactive, D2 PAM-2 inactive, D2 ag-1 inactive and D2 ag-2 inactive.
